Reference: PubChem BioAssay (EPA / NIEHS)
Values joined by “and” are separate entries in the source; they are usually repeats but may differ in a detail not shown here. Identical values can stand only once. A structure can be active in one record and inactive in another. Active and inactive are the calls of the source. The calls were made as follows: active = hit-call score of the fitted dose curve at least 0.9, where 1 is the maximum; inactive = score below 0.9.

Read-out: not listed separately
Assay: BSK_BF4T_SRB: Viability Assessment in the BioMAP Diversity Plus: BF4T Assay (AID 2284274);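 as to AC50: total cell protein by sulforhodamine B staining as a cytotoxicity measure; measured 24 h after compound addition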
Conditions: primary human bronchial epithelial cells with fibroblasts
Method in brief: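 Cytotoxicity measured as total protein: cells fixed with 10% TCA, stained with 0.1% SRB, read at 560 nm. Bronchial epithelial/dermal fibroblast co-culture, 24 h after dosing, with positive-direction fitting relative to DMSO.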

SMILES	outcome	AC50
NC(=O)C(F)(F)C(F)(F)C(F)(F)C(F)(F)F	inactive	
O=C(O)C(F)(F)C(F)(F)C(F)F	inactive	
C=CC(F)(F)C(F)(F)C(F)(F)C(F)(F)C(F)(F)C(F)(F)C(F)(F)C(F)(F)F	inactive	
OCCCC(F)(F)C(F)(F)C(F)(F)F	inactive	
C=CC(=O)OCC(F)(F)C(F)(F)C(F)(F)C(F)(F)COC(=O)C=C	inactive	
O=C(O)C(F)(OC(F)(F)C(F)(OC(F)(F)C(F)(OC(F)(F)C(F)(F)C(F)(F)F)C(F)(F)F)C(F)(F)F)C(F)(F)F (stereo not drawn)	inactive	
O=C(O)C(F)(F)C(F)(F)C(F)(F)C(F)(F)C(F)(F)C(F)(F)C(F)(F)C(F)(F)C(F)(F)C(F)F		41.7 µM (active) and 40.8 µM (active)
FC(F)(F)C(F)(F)C(F)(F)C(F)(F)C(F)(F)CCI	inactive	
C=CC(=O)OCC(F)(F)C(F)(F)C(F)(F)C(F)(F)C(F)(F)C(F)(F)C(F)(F)F	inactive	
FC(F)(F)C(F)(F)C(F)(F)CI	inactive	

Read-out: Interleukin-8 (IL8), CXCL8 (gene 3576)
Assay: BSK_IMphg_IL8: BioMAP Diversity Plus: IMphg Assay for Interleukin-8 (IL8) Biomarker Activity (AID 2284277)
Conditions: primary human endothelial cells with macrophages
Method in brief: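 IL-8 levels were measured by ELISA 24 h after dosing in primary human venular endothelial cell–macrophage cultures, referenced to DMSO; parallel SRB staining monitored overt cytotoxicity.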

SMILES	outcome
C=C(C)C(=O)OCC(F)(F)C(F)(F)C(F)(F)F	inactive
C=CC(F)(F)C(F)(F)C(F)(F)C(F)(F)C(F)(F)C(F)(F)C(F)(F)C(F)(F)C=C	inactive
C=C(C)C(=O)OCC(F)(F)C(F)(F)C(F)(F)C(F)(F)C(F)(F)C(F)(F)C(F)(F)F	inactive
Cc1ccc(S(=O)(=O)OCC(F)(F)C(F)(F)C(F)(F)C(F)(F)C(F)(F)C(F)F)cc1	inactive
FC(F)(F)C(F)(F)CNCC(F)(F)C(F)(F)F	inactive
FC(F)(F)C(F)(F)C(F)(F)N(C(F)(F)C(F)(F)C(F)(F)F)C(F)(F)C(F)(F)C(F)(F)F	inactive
OCC(F)(F)C(F)(F)C(F)(F)C(F)(F)C(F)(F)C(F)(F)F	inactive
CC(C)(C)C(=O)CC(=O)C(F)(F)C(F)(F)C(F)(F)F	inactive
FC(F)(F)C(F)(F)C(F)(F)C(F)(F)C(F)(F)C(F)(F)C(F)(F)Br	inactive
CCO[Si](CCC(F)(F)C(F)(F)C(F)(F)C(F)(F)C(F)(F)C(F)(F)F)(OCC)OCC	inactive
FC(F)(F)C(F)(F)C(F)(F)C(F)(F)CCI	inactive
FC(F)(F)C(F)(F)C(F)(F)C(F)(F)C(F)(F)C(F)(F)C(F)(F)C(F)(F)F	inactive
FC(F)(F)C(F)(F)C(F)(F)C(F)(F)C(F)(F)C(F)(F)C(F)(F)C(F)(F)CCS	inactive
O=C(O)C(F)(F)C(F)(F)C(F)(F)C(F)(F)C(F)(F)C(F)(F)C(F)(F)C(F)(F)C(F)(F)C(F)(F)C(F)(F)C(F)(F)F	inactive
OCC(F)(F)C(F)(F)C(F)(F)F	inactive
NC(=O)C(F)(F)C(F)(F)C(F)(F)C(F)(F)F	inactive
O=C(O)C(F)(F)C(F)(F)C(F)F	inactive
C=CC(F)(F)C(F)(F)C(F)(F)C(F)(F)C(F)(F)C(F)(F)C(F)(F)C(F)(F)F	inactive
OCCCC(F)(F)C(F)(F)C(F)(F)F	inactive
C=CC(=O)OCC(F)(F)C(F)(F)C(F)(F)C(F)(F)COC(=O)C=C	inactive
O=C(O)C(F)(OC(F)(F)C(F)(OC(F)(F)C(F)(OC(F)(F)C(F)(F)C(F)(F)F)C(F)(F)F)C(F)(F)F)C(F)(F)F (stereo not drawn)	inactive
O=C(O)C(F)(F)C(F)(F)C(F)(F)C(F)(F)C(F)(F)C(F)(F)C(F)(F)C(F)(F)C(F)(F)C(F)F	inactive
FC(F)(F)C(F)(F)C(F)(F)C(F)(F)C(F)(F)CCI	inactive
C=CC(=O)OCC(F)(F)C(F)(F)C(F)(F)C(F)(F)C(F)(F)C(F)(F)C(F)(F)F	inactive
FC(F)(F)C(F)(F)C(F)(F)CI	inactive

Read-out: Intercellular Adhesion Molecule 1 (ICAM1), ICAM1 (gene 3383)
Assay: BSK_BE3C_ICAM1: BioMAP Diversity Plus: BE3C Assay for Intercellular Adhesion Molecule 1 (ICAM1) Biomarker Activity (AID 2284278);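 as to outcome: cell-surface ICAM-1 protein level quantified by ELISA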
Conditions: primary human bronchial epithelial cells
Method in brief: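 Here, ICAM-1 levels on confluent human bronchial epithelial primary cells are read by ELISA at 24 h after chemical dosing. Parallel SRB staining (0.1% after 10% TCA fixation, 560 nm) checks cytotoxicity.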

SMILES	outcome	AC50
C=C(C)C(=O)OCC(F)(F)C(F)(F)C(F)(F)F	inactive	
C=CC(F)(F)C(F)(F)C(F)(F)C(F)(F)C(F)(F)C(F)(F)C(F)(F)C(F)(F)C=C	inactive	
C=C(C)C(=O)OCC(F)(F)C(F)(F)C(F)(F)C(F)(F)C(F)(F)C(F)(F)C(F)(F)F	inactive	
Cc1ccc(S(=O)(=O)OCC(F)(F)C(F)(F)C(F)(F)C(F)(F)C(F)(F)C(F)F)cc1	inactive	
FC(F)(F)C(F)(F)CNCC(F)(F)C(F)(F)F	inactive	
FC(F)(F)C(F)(F)C(F)(F)N(C(F)(F)C(F)(F)C(F)(F)F)C(F)(F)C(F)(F)C(F)(F)F	inactive	
OCC(F)(F)C(F)(F)C(F)(F)C(F)(F)C(F)(F)C(F)(F)F	inactive	
CC(C)(C)C(=O)CC(=O)C(F)(F)C(F)(F)C(F)(F)F	inactive	
FC(F)(F)C(F)(F)C(F)(F)C(F)(F)C(F)(F)C(F)(F)C(F)(F)Br	inactive	
CCO[Si](CCC(F)(F)C(F)(F)C(F)(F)C(F)(F)C(F)(F)C(F)(F)F)(OCC)OCC	inactive	
FC(F)(F)C(F)(F)C(F)(F)C(F)(F)CCI	inactive	
FC(F)(F)C(F)(F)C(F)(F)C(F)(F)C(F)(F)C(F)(F)C(F)(F)C(F)(F)F	inactive	
FC(F)(F)C(F)(F)C(F)(F)C(F)(F)C(F)(F)C(F)(F)C(F)(F)C(F)(F)CCS	inactive	
O=C(O)C(F)(F)C(F)(F)C(F)(F)C(F)(F)C(F)(F)C(F)(F)C(F)(F)C(F)(F)C(F)(F)C(F)(F)C(F)(F)C(F)(F)F	inactive	
OCC(F)(F)C(F)(F)C(F)(F)F	inactive	
NC(=O)C(F)(F)C(F)(F)C(F)(F)C(F)(F)F	inactive	
O=C(O)C(F)(F)C(F)(F)C(F)F	inactive	
C=CC(F)(F)C(F)(F)C(F)(F)C(F)(F)C(F)(F)C(F)(F)C(F)(F)C(F)(F)F	inactive	
OCCCC(F)(F)C(F)(F)C(F)(F)F	inactive	
C=CC(=O)OCC(F)(F)C(F)(F)C(F)(F)C(F)(F)COC(=O)C=C		26.3 µM (active) and 25.9 µM (active)
CCCCC(CC)COP(=O)(O)OCC(CC)CCCC (stereo not drawn)	inactive	29 µM (active)
O=C(O)C(F)(OC(F)(F)C(F)(OC(F)(F)C(F)(OC(F)(F)C(F)(F)C(F)(F)F)C(F)(F)F)C(F)(F)F)C(F)(F)F (stereo not drawn)	inactive	
O=C(O)C(F)(F)C(F)(F)C(F)(F)C(F)(F)C(F)(F)C(F)(F)C(F)(F)C(F)(F)C(F)(F)C(F)F		20.3 µM (active) and 21.1 µM (active)
FC(F)(F)C(F)(F)C(F)(F)C(F)(F)C(F)(F)CCI	inactive	
CCCCCCOC(=O)c1ccccc1O	inactive	
C=CC(=O)OCC(F)(F)C(F)(F)C(F)(F)C(F)(F)C(F)(F)C(F)(F)C(F)(F)F	inactive	
FC(F)(F)C(F)(F)C(F)(F)CI	inactive	
